Screens as filed in PubChem.
CYP2C9 activ = CYP2C9 (human) activation | recombinant CYP2C9, luciferin-H conversion, luminescence; stronger effect = higher value; factor 1 = untreated enzyme, 0 = blocked | AID 1024 | P11712 | activation factor at 5 µM | 96,000 compounds, 1.4% hits;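 active = activation factor of 2 or more for CYP2C9 at a 5 µM dose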;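 also: 0 = sulfaphenazole-blocked wells and 1 = vehicle-only wells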
Target sequence (P11712 whole entry, looked up): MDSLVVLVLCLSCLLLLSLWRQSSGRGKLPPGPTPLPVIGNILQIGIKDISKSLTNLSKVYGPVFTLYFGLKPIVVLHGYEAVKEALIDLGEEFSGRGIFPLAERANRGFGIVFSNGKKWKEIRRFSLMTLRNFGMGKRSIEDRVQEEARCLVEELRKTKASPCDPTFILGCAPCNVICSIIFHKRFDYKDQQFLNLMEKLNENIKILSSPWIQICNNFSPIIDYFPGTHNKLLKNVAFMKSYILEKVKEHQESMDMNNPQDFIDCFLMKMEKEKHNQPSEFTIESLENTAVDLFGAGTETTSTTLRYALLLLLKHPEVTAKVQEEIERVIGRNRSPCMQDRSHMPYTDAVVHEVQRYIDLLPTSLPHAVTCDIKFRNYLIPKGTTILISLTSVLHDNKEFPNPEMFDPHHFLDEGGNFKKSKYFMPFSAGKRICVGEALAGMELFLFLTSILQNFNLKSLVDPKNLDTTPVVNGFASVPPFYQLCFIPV
CYP2C19 inhib = blocks human cytochrome P450 2C19; P33261; CYP2C19 Supersomes, luciferin-H EGE luminescence, 30 min; inhibition, % at 5 µM; 96,000 compounds, 21% hits; AID 778;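 active = CYP2C19 inhibition above a set limit at 5 µM in the primary screen, cut at about 50% in these data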;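 also: plate controls were negative control wells for no effect and 2.5 mM tranylcypromine positive control for full effect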
sEH inh = soluble epoxide hydrolase (human) inhibition; AID 707; inhibition, % at 2 µM; recombinant human sEH enzymatic activity assay; 91,000 compounds, 0.34% hits; P34913; in the data active = inhibition above about 80%
sEH act = activators of human soluble epoxide hydrolase; activation, % at 2 µM; purified human sEH enzymatic activity, activator screen; 91,000 compounds, 0.04% hits; P34913; in the data active = activation above about 37%
CYP2C19 activ = activators of human cytochrome P450 2C19. recombinant CYP2C19, luciferin-H EGE luminescence; stronger effect = higher value; 0 = fully inhibited enzyme, 1 = untreated enzyme. activation factor at 5 µM. AID 1025. P33261. 96,000 tested, under 10 active;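 active = activation factor of at least 2 at 5 µM in the primary screen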;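 also: 0 = wells with 2.5 mM tranylcypromine and 1 = vehicle-only wells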
CYP2C9 inhib = human CYP2C9 inhibition. CYP2C9 Supersomes, luciferin-H conversion, luminescence. inhibition, % at 5 µM. 96,000 compounds, 20% hits;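 active = blocking of liver enzyme CYP2C9 beyond about 50% at 5 µM, limit read from the data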
* hit, by the source's call; · = no result given. A selection: hits, their analogues and other compounds. The true share with any hit is near 27%.

SMILES	CYP2C9 activ	CYP2C19 inhib	sEH inh	sEH act	CYP2C19 activ	CYP2C9 inhib
O=S(=O)(c1ccccc1)n1ccc2ccccc21	2.4*	36.2	-2.0	-0.4	0.6	-138.5
COc1ccc(C(=O)C(CO)Oc2ccccc2OC)cc1OC (stereo not drawn)	1.1	30.1	0.9	-1.3	0.7	-10.2
CCCCOC(=O)C1=C(C)Nc2ncnn2C1c1cc(OC)c(OC)cc1OC (stereo not drawn)	0.6	-3.4	·	·	1	37.5
O=C(CN1C(=O)c2ccccc2S1(=O)=O)Nc1ccc(S(=O)(=O)N2CCCCC2)cc1	0.4	3.2	83.1*	-83.4	1	61.6*
O=C(N=Nc1c(O)[nH]c2ccc(Br)cc12)c1ccccc1-n1cccc1	0.4	35.7	-7.7	11.1	0.6	64.4*
CC(Cl)C(=O)Nc1ncc(C(F)(F)F)cc1Cl (stereo not drawn)	0.9	-19.9	8.5	-8.8	1.2	10.1
O=C(c1ccccc1)c1c[nH]c2cc3c(cc2c1=O)OCCO3	·	·	-3.4	3.6	·	·
Cc1nc(=S)n(-c2ccccc2)[nH]1	0.9	16.7	5.3	-3.8	0.8	5.9
Cc1cc(S(=O)(=O)Nc2c(C(=O)O)[nH]c3ccccc23)ccc1F	0.2	91.9*	30.6	-29.7	0.1	78.6*
CCOC(=O)C1=C(C)OC(N)=C(C#N)C1c1ccc(O)c(OC)c1 (stereo not drawn)	0.7	48.6	1.2	-4.1	0.5	33.4
Cc1ccc(S(=O)(=O)NCC(=O)N(CCc2ccccc2)CC(=O)NCc2ccco2)cc1	0.5	72.1*	7.5	-6.1	0.3	53.4*
COC(=O)Cn1cc(C(=O)OC)cc(Br)c1=O	0.9	38.9	·	·	0.6	12.7
Cc1ccccc1C(=O)N=c1sccn1C	0.8	93.1*	-0.9	-0.9	0.1	22.4
CCC(=O)NC1(C(F)(F)F)C(=O)Nc2c1c(=O)[nH]c(=O)n2Cc1ccco1 (stereo not drawn)	1.1	-14.1	-0.6	0.5	1.1	-8.0
Cc1[nH]nc2c1C(c1ccc(Cl)cc1)C(C#N)=C(N)O2 (stereo not drawn)	0.6	52.6*	5.9	-6.3	0.5	42.8
CCOC(=O)C(CC)n1cnc2c(nnn2-c2ccc(C)cc2)c1=O (stereo not drawn)	0.5	16.9	7.8	-8.1	0.8	50.3*
CCOC(=O)C1C(=O)CC(C)(O)C(C(=O)OCC)C1c1cccc(OC)c1 (stereo not drawn)	1.1	-5.6	-3.2	0.8	1.1	-5.5
Cc1ccc(CSc2nnc(-c3ccncc3)n2CC2CCCO2)cc1 (stereo not drawn)	0.7	59.7*	-13.1	13.7	0.4	25.3
COc1ccc(CNC(=O)COC(=O)c2c(-c3c(F)cccc3Cl)noc2C)cc1OC	0.4	96.8*	4.0	-0.5	0	56.0*
CCOC(=O)C1=C(C)OC(N)=C(C#N)C1c1ccoc1 (stereo not drawn)	0.8	53.5*	·	·	0.5	15.6
CCOC(=O)c1csc(NC(=O)c2ccc(S(=O)(=O)N(C)C)cc2)n1	0.9	6.2	·	·	0.9	10.0
Cc1nn(C)cc1CNC(=O)COc1ccc(Cl)cc1Cl	·	·	2.2	2.8	·	·
N#CC1=C(N)Oc2cc(O)ccc2C1c1ccncc1 (stereo not drawn)	0.1	84.3*	-2.5	6.0	0.2	92.5*
Cc1nc(NC(=O)c2cc3c(s2)CCCCC3)sc1C(=O)N(C)C	0.4	33.9	3.2	-3.8	0.7	55.7*
COc1ccc(OC)c(NC(=O)Cn2cc(C#N)c3cc(Br)ccc32)c1	0	92.9*	1.6	-2.2	0.1	99.4*
SMILES	CYP2C9 activ	CYP2C19 inhib	sEH inh	sEH act	CYP2C19 activ	CYP2C9 inhib
COc1ccc(S(=O)(=O)N(Cc2nc3ccccc3c(=O)[nH]2)C2CCCC2)cc1	0.1	85.0*	2.4	-0.8	0.2	94.2*
O=C(CN1CCN(Cc2ccccc2)CC1)c1c[nH]c2ccccc12	0.7	13.3	-5.0	4.6	0.9	26.7
COCC(=O)Nc1cc([N+](=O)[O-])ccc1C	0.9	0.0	13.2	-9.6	1	9.4
CCCCN(Cc1cc2cc(OC)ccc2[nH]c1=O)C(=O)c1ccco1	0.3	73.8*	-6.0	8.9	0.3	70.4*
Cc1cccc2cc(CN(Cc3cccnc3)C(=O)c3ccccc3F)c(Cl)nc12	0.4	67.5*	-6.3	5.9	0.3	55.0*
CCOC(=O)c1c(-c2cccs2)csc1NC(C)=O	·	·	-6.1	7.7	·	·
O=C(CN1CCN(C(=O)c2c(F)cccc2F)CC1)Nc1ccccc1F	0.9	24.7	·	·	0.8	8.4
N#CCC(=N)N1CCN(c2ccc(Cl)cc2)CC1	0.8	14.5	-7.8	9.8	0.9	17.9
COc1ccc(C)cc1NC(=O)C1CCCN1C(=O)OCc1ccccc1 (stereo not drawn)	1.1	31.6	·	·	0.7	-10.1
COc1ccc2cc(CN(Cc3cccs3)Cc3nnnn3Cc3ccccc3)c(=O)[nH]c2c1	·	·	-7.4	8.6	·	·
O=c1cc(CSc2nnnn2-c2ccccc2)nc2scc(-c3ccccc3)n12	0.6	38.1	12.0	-13.0	0.6	44.8
COc1cccc(OCc2nnc(SCC(=O)OCc3ccccc3)o2)c1	0.4	76.4*	-4.3	4.5	0.2	62.5*
CCCCNC(=O)c1ccc2nc(-c3ccco3)c(-c3ccco3)nc2c1	0.7	3.5	·	·	1	31.0
COc1ccc(/C=N/NC(=O)CCCC(=O)NC2CCCCC2)cc1	1	-1.0	4.5	-2.0	1	-1.8
CCOC(=O)c1ccc(NC(=O)c2ccc(NC(=O)c3ccccc3)cc2)cc1	0.6	11.8	-13.4	11.2	0.9	41.5
COC(=O)c1[nH]c2ccc(C)cc2c1NC(=O)CN1CCCC(C)(C)C1	0.8	38.8	-15.1	13.3	0.6	18.1
Cc1onc(-c2ccccc2Cl)c1C(=O)Nc1ccc(N2CCOCC2)cc1	1	19.9	3.4	-3.0	0.8	0.4
CCCCN1C(=S)SC(C)(C)C1/[N+]([O-])=C/c1cccnc1 (stereo not drawn)	0.7	30.7	-1.3	5.0	0.7	30.9
COc1ccc(N(C(=O)Nc2ccc(Cl)cc2)C2=NCCC2)cc1	0.5	9.7	-7.6	6.2	0.9	53.9*
Cc1ccc(S(=O)(=O)CC(c2ccccc2)N2CCOCC2)cc1 (stereo not drawn)	1	56.8*	-7.7	7.7	0.4	-1.4
O=C(CSc1ccccc1)N1CCN(c2ccccc2)CC1	·	·	-10.5	8.5	·	·
COc1ccc(-c2cc3ccc(OCc4nn[nH]n4)cc3oc2=O)cc1OC	0.4	32.2	1.4	-3.0	0.7	58.9*
